From ChEMBL document CHEMBL1961873, “Compounds: GSK PKIS; Assays: Nanosyn kinase panel” (2012)
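Also: reported value is the mean inhibition, from the GSK PKIS kinase screening panel.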

The compounds below were run against T1, Testis-specific serine/threonine-protein kinase 1 (Homo sapiens) (UniProt Q9BXA7). Conditions: at 1 µM.
T1 sequence (whole entry): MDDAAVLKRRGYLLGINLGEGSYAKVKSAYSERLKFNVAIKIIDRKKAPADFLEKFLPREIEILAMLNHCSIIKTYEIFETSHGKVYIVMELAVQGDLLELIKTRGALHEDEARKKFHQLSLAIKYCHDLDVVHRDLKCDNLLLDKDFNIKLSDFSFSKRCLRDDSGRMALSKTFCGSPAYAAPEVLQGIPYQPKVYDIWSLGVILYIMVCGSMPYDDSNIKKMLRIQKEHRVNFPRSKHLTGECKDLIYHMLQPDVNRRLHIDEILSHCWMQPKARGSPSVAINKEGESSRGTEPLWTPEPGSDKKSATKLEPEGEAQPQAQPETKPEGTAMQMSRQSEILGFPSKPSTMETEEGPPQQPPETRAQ
With `Clc1ccc(CNc2nccc(-c3cnn4ncccc34)n2)cc1` the inhibition was -0.65%.
`CN(c1ccc(NC(=O)Nc2c(Cl)cccc2Cl)cc1)c1ccnc(Nc2cccc(CS(C)(=O)=O)c2)n1` was tested, and the inhibition was 3.33%.
With `Cc1ccc(NC(=O)c2ccoc2)cc1-c1ccc(C(=O)NCC2CC2)cc1` the inhibition was 3.27%.
Compound `FC(F)(F)c1cccc(Nc2nccc(-c3cnn4nc(-c5ccccc5)ccc34)n2)c1` has an inhibition of 2.01%.
With `CN(C)c1ccc2c(c1)/C(=C/Nc1ccc(S(N)(=O)=O)cc1)C(=O)N2` the inhibition was 9.92%.
In the case of `C/C(Nc1ccc(S(N)(=O)=O)cc1)=C1/C(=O)Nc2ccccc21`, the inhibition is reported as 5.46%.
For `COc1cc(N2CCN(C(C)C)CC2)ccc1Nc1nc(Nc2ccc(F)cc2C(=O)NC[C@@H](O)CO)c2cc[nH]c2n1`, the inhibition was 84.9%.
With `Nc1nccc(-c2c(-c3ccc(F)cc3)ncn2C2CCC(O)CC2)n1` (centres undefined) the inhibition was -1.96%.
Work on `N#Cc1ccc(Oc2nccc(-c3c(-c4ccc(F)cc4)ncn3C3CCNCC3)n2)cc1` yielded an inhibition of 4.18%.
Compound `C[C@@H](Oc1cc(-n2cnc3ccc(OCC4CCN(C)CC4)cc32)sc1C(N)=O)c1ccccc1Cl` has an inhibition of 13.6%.
For `Fc1ccc(-c2c(-c3ccncc3)nc3n2CCS3)cc1`, the inhibition was 2.91%.
`O=C(Nc1n[nH]c2cc(-c3cc(F)ccc3F)ccc12)C1CC1` gave an inhibition of 2.04%.
Work on `CCS(=O)(=O)c1ccc(OC)c(Nc2ncc(-c3ccccc3Cl)o2)c1` yielded an inhibition of -0.15%.
`O=C(Nc1n[nH]c2nc(-c3ccco3)ccc12)C1CC1` was tested, and the inhibition was -0.53%.
Work on `NS(=O)(=O)c1ccc(Nc2cc(-c3ccc(O)c(F)c3)n[nH]2)cc1` yielded an inhibition of -0.04%.
`O=C1Nc2ccccc2/C1=C/Nc1ccc(-n2cncn2)cc1` showed an inhibition of 7.35%.
`Fc1ccc(-c2ncn(C3CCNCC3)c2-c2ccnc(Oc3ccc(F)c(F)c3)n2)cc1` gave an inhibition of 3.01%.
Work on `COc1cc(C)c(N(C)C(=O)CN(C)C)cc1Nc1nc(Nc2cccc(F)c2C(N)=O)c2cc[nH]c2n1` yielded an inhibition of 16.4%.
Compound `COc1ccc(-c2ccc3c(NC(=O)C4CC4)n[nH]c3n2)cc1` has an inhibition of 4.85%.
`COc1cc(Nc2ncc3c(C)nc(-c4cccc(Oc5ccccc5)c4)n3n2)cc(OC)c1OC` showed an inhibition of 5.53%.
Compound `COc1cc(Nc2ncc3c(C)nc(-c4cccc(C(F)(F)F)c4)n3n2)cc(OC)c1OC` has an inhibition of 9.14%.
With `c1ccc(-c2n[nH]cc2-c2ccnc(-c3ccc(OCCN4CCOCC4)cc3)c2)nc1` the inhibition was -3.08%.
`CCc1cccc(CC)c1/C=C/c1cncc(C(=O)NC)c1` showed an inhibition of 0.1%.
`NS(=O)(=O)c1ccc(N/N=C2\C(=O)Nc3ccc(-c4cnco4)cc32)cc1` was tested, and the inhibition was 12.4%.
`COc1cc2ncn(-c3cc(OCc4ccccc4C(F)(F)F)c(C(C)=O)s3)c2cc1OC` was tested, and the inhibition was 3.05%.
`COc1cccc(-n2cnc3c(N/N=C/c4ccncc4)ncnc32)c1` showed an inhibition of 5.32%.
Work on `NS(=O)(=O)c1ccc(N/N=C2\C(=O)Nc3ccc(C(=O)NCCCn4ccnc4)cc32)cc1` yielded an inhibition of 13.3%.
For `Fc1ccc(-c2ncn(C3CCNCC3)c2-c2ccnc(Oc3ccc4c(c3)OCO4)n2)cc1`, the inhibition was 4.17%.
`COc1cc(Nc2ncc(-c3ccccc3)o2)cc(OC)c1OC` was tested, and the inhibition was -0.04%.
With `Fc1ccc(-c2ncn(C3CCNCC3)c2-c2ccnc(Oc3ccc(Oc4ccccc4)cc3)n2)cc1` the inhibition was 4.2%.
`O=C(Nc1ccc(Oc2ccc3[nH]c(NC(=O)c4ccccc4)nc3c2)cc1)Nc1cc(C(F)(F)F)ccc1F` showed an inhibition of 0.69%.
Work on `Cc1ccc(C(=O)NC(C)C)cc1-c1ccc(C(=O)NCC2CC2)cc1` yielded an inhibition of -1.52%.
Compound `NC(=O)c1ccc(Oc2nccc(-c3c(-c4ccc(F)cc4)ncn3C3CCNCC3)n2)cc1` has an inhibition of 5.29%.
Work on `NC(=O)Cc1ccccc1Oc1nccc(-c2c(-c3ccc(F)cc3)ncn2C2CCNCC2)n1` yielded an inhibition of 1.8%.
